Among the data in PubChem BioAssay (NCATS) are Potency and outcome values, retold here.

Experiment [1] in a line: OV-KATE Cancer Cell Toxicity qHTS against the NCATS CANVASS Library (AID 1347345). Note: potency is the fitted concentration of half-maximal effect. The method, boiled down: (§1)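 Per well, 1000 cells; exposure 72 h with compound at 11 final concentrations; readout CellTiter-Glo luminescence.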
(In general: In qHTS, concentration-response curves come from the screen itself.)

Experiment [2] is described as follows: UWB1.289 Cancer Cell Toxicity qHTS against the NCATS CANVASS Library (AID 1347347). Note: nearly all actives have a fitted effect of over 60% in size. Note: potency is the fitted concentration of half-maximal effect. A digest of the protocol:
as §1

Experiment [3] is described as follows: OV-SAHO Cancer Cell Toxicity qHTS against the NCATS CANVASS Library (AID 1347348). Note: nearly all actives have a fitted effect of over 55% in size. Note: potency is the fitted concentration of half-maximal effect. The method, boiled down: as §1
The nature of experiment [4]: SW1088 Cancer Cell Toxicity qHTS against the NCATS CANVASS Library (AID 1347350). Note: nearly all actives have a fitted effect of over 75% in size. Note: potency is the fitted concentration of half-maximal effect. A digest of the protocol:
as §1

Experiment [5] is described as follows: U-118MG Cancer Cell Toxicity qHTS against the NCATS CANVASS Library (AID 1347351). Note: potency is the fitted concentration of half-maximal effect. The method, boiled down:
as §1

A short description of experiment [6]: COV-362 Cancer Cell Toxicity qHTS against the NCATS CANVASS Library (AID 1347352). Note: series mostly up to about 38 µM. A digest of the protocol: (§2)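 qHTS cytotoxicity: compounds tested in 11 concentrations on 1000 seeded cells per well over 72 h; bortezomib served as control; signal from CellTiter-Glo luminescence.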
A short description of experiment [7]: UWB1.289-WTBRCA1 Cancer Cell Toxicity qHTS against the NCATS CANVASS Library (AID 1347354). The method, boiled down: as §2
Experiment [8] in a line: HPAF-II 12hr Apoptosis Induction qHTS against the NCATS CANVASS Library (AID 1347358). The method, boiled down:
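Apoptosis in HPAF-II pancreatic cancer cells is scored as caspase 3/7 luminescence following a 12-hour exposure to an 11-point compound series.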

Experiment [9] can be described thus: HEK293 12hr Apoptosis Induction qHTS against the NCATS CANVASS Library (AID 1347361). The method, boiled down:
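Cells are seeded, dosed with an 11-point compound series and incubated 12 hours. Caspase-3/7 activity is detected by luminescent DEVD-substrate reagent after 15 minutes at room temperature.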

Experiment [10] can be described thus: KB-8-5-11 Cancer Cell Toxicity qHTS against the NCATS CANVASS Library (AID 1347364). Note: nearly all actives have a fitted effect of over 75% in size. Note: potency is the fitted concentration of half-maximal effect. A digest of the protocol:
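Natural products were titrated in 11 points onto KB-8-5-11 cells, 500 per well, and cytotoxicity was scored from CellTiter-Glo luminescence after 72 hr culture.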

Experiment [11] in a line: qHTS for Hypoxia signaling pathway (HIF-1) agonists against the NCATS CANVASS Library (AID 1347375). A digest of the protocol:
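Inducers of HIF-1 signaling were detected in ME-180 cells bearing an HRE-driven beta-lactamase reporter after 17 h compound exposure. Activity came from CCF4-AM FRET emission ratio (460/530 nm) in qHTS format.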

A short description of experiment [12]: qHTS assay for small molecule disruptors of mitochondrial membrane potential screened against the NCATS CANVASS Library (AID 1347389). Note: nearly all actives have a fitted effect of over 60% in size. Note: potency is the fitted concentration of half-maximal effect. The method, boiled down: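 Compounds tested in 11-point qHTS series on HepG2 cells for 1 hr; membrane-potential dye added for 30 min at 37C. Lower red-to-green ratio indicates loss of potential.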
Experiment [13] is described as follows: Secretion counterscreen for inhibitors of the SERCaMP assay screened against the NCATS CANVASS Library (AID 1347390).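 Note: light from luciferase secreted into medium read as a measure of general secretion; series mostly up to about 77 µM.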 A digest of the protocol: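 SH-SY5Y-GLuc STOP cells; 4 h attach; cpds 0.001 - 77 uM (qHTS, 11 pts), 20 h 37C/5% CO2; coelenterazine in glow buffer; luminescence, 5 s exposure.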
(Counterscreens check selectivity or assay interference.)

A short description of experiment [14]: qHTS for activators of Nrf2/ARE signaling pathway screened against the NCATS CANVASS Library (AID 1347391). Note: nearly all actives have a fitted effect of over 60% in size. Note: potency is the fitted concentration of half-maximal effect. A digest of the protocol:
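Cells carrying an ARE-driven beta-lactamase reporter (HepG2 background) are dosed for 16 h, then stained with CCF4. Cell viability in the same wells is measured by CellTiter-Glo luminescence.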

Experiment [15] is described as follows: qHTS for activators of dead-cell proteases activity screened against the NCATS CANVASS Library (AID 1347392).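 Note: luminescence from protease leaking out of membrane-damaged cells cleaving impermeant substrate; rising signal means more cytotoxicity.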 The method, boiled down: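 HepG2 cells, 2000/well, attached 18 h at 37C, then exposed to compounds (11-point qHTS) for 5 h. Dead-cell protease release read as luminescence from cell-impermeant AAF-aminoluciferin substrate after 15 min at room temperature.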

Experiment [16] can be described thus: qHTS for inhibitors of ER calcium dysfunction: SERCaMP assay screened against the NCATS CANVASS Library (AID 1347393). Note: nearly all actives have a fitted effect of over 40% in size. Note: potency is the fitted concentration of half-maximal effect. The method, boiled down: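 SH-SY5Y GLuc-SERCaMP, 1000 cells/well, 4 h attach; cpd 16 h, 37C/5% CO2; thapsigargin (added as 6x 600 nM) 4 h; coelenterazine; luminescence. Reduced reporter release = ER Ca stabilization.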
Experiment [17] is described as follows: qHTS for Antimalaria activity screened against the NCATS CANVASS Library (AID 1347380). Note: nearly all actives have a fitted effect of over 40% in size. Note: potency is the fitted concentration of half-maximal effect. A digest of the protocol: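 Growth inhibition of asexual erythrocytic P. falciparum Dd2 was quantified by SYBR Green DNA staining. Cultures grew 72 h with compound (11-point series) in hypoxic gas at 37C; lysis and staining lasted 18 h.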
The nature of experiment [18]: qHTS for inhibitors of Wild type Zika virus screened against the NCATS CANVASS Library (AID 1347396).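 Note: ATP luminescence of surviving cells so rescue from viral cell killing; series mostly up to about 46 µM.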 A digest of the protocol: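 Luminescent CellTiter Glo read-out of virus-induced cytotoxicity, 72 h post-infection, in Vero 766 cells. Compounds were tested at 11 concentrations; uninfected, vehicle-treated wells defined 100% inhibition.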
A short description of experiment [19]: Redox Reaction Profiling qHTS: Assay Interference Panel against the NCATS CANVASS Library (AID 1347401). A digest of the protocol: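 Compounds in 11-point series incubated with 5 uM resazurin and 200 uM DTT in 50 mM HEPES pH 7.3, 50 mM NaCl. Resorufin fluorescence (Ex 525/Em 598) read before and after 15 min in the dark.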
Experiment [20] is described as follows: HPAF-II Cancer Cell Toxicity qHTS against the NCATS CANVASS Library (AID 1347346). Note: nearly all actives have a fitted effect of over 55% in size. Note: potency is the fitted concentration of half-maximal effect. A digest of the protocol: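 Cytotoxicity in HPAF-II pancreatic cancer cells: 72 h treatment across 11 concentrations, ATP-based CellTiter-Glo luminescence endpoint.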

Records with an inconclusive call do not appear. Calls of active or inactive are those of the source. Calls come from the whole dose curve; as a rule, active = well fitted curve in the direction sought with a large enough effect; inconclusive = small, poorly fitted or top-dose-only effect, or another doubt; inactive = no such curve, though single readings can be large; an effect the other way counts as inactive or inconclusive.

Consider `COC12OC1(C13OC1(OC)C(=O)c1cc4cc(C)oc(=O)c4c(O)c1C3O)C(O)c1c(cc3cc(C)oc(=O)c3c1O)C2=O` (configuration not stated), for which the Potency entry in experiment [1], in [2], in [3], in experiment [5], in [6] and in [7] was “inactive” each time. In addition, the Potency result in [8], in experiment [10], in [12], in [13], in [14] and in experiment [15] was “inactive” throughout. Moreover, the Potency result in experiment [16] was “inactive”. In addition, the Potency in experiment [4] was 18.8 µM (active). For the same molecule, the molecule was called inactive in experiment [9] and in experiment [11].
In the case of `C[C@H]1C=C[C@H]2CCCC[C@@H]2[C@H]1C(=O)[C@H]1CC2=C(C(=O)O)CCN2C1=O`, the Potency result in [1], in experiment [2], in experiment [5], in [6], in [7] and in experiment [8] was “inactive” throughout. For the same molecule, the Potency entry in [10], in experiment [17], in experiment [12] and in experiment [13] was “inactive” in each case. Besides, the Potency is 16.8 µM (active) in experiment [4], 16.6 µM (active) in experiment [14] and 19.3 µM (active) in experiment [16]. The molecule was called inactive in experiment [11] and in [18].
As to `CCC(=O)N[C@@H](C[C@H](C)C(Cl)(Cl)Cl)C(=O)N1C(=O)C=C(OC)[C@@H]1CC(C)C`, the Potency result in experiment [1], in experiment [2], in experiment [3], in [5], in [6] and in [7] was “inactive” throughout. Also, the Potency entry in [17], in experiment [12], in experiment [13], in experiment [15] and in experiment [16] was “inactive” each time. Moreover, in experiment [18], the call was inactive.
Regarding `C[n+]1cc2cc(C(N)=O)[nH]c3c(=N)c(Cl)c(N)c1c23`, the Potency result in experiment [1], in experiment [2], in experiment [3], in [4], in [5] and in experiment [6] was “inactive” each time. Also, the Potency entry in experiment [7], in experiment [8], in experiment [10], in [17], in experiment [13] and in [14] was “inactive” in each case. For the same molecule, the Potency result in experiment [16] was “inactive”. Further, the call in experiment [9], in experiment [11] and in experiment [18] was inactive.
Regarding `O=c1cc(-c2ccc(O)c(O)c2)oc2cc(O[C@@H]3O[C@H](CO)[C@@H](O)[C@H](O)[C@H]3O)cc(O)c12`, the Potency entry in [1], in experiment [5], in experiment [6], in experiment [8], in experiment [13] and in [14] was “inactive” in each case. Further, the Potency result in [15] and in experiment [19] was “inactive” in each case. Further, the Potency in [2] was 1.18 µM (active); in experiment [3], 16.7 µM (active); in [17], 0.236 µM (active); in experiment [12], 8.31 µM (active); in experiment [16], 38.4 µM (active). For the same molecule, the call in experiment [9], in experiment [11] and in experiment [18] was inactive.
As for `Cc1occ2c1C(=O)c1c(cc(O)c(O)c1O)C2=O`, the Potency result in experiment [1], in [7], in experiment [8], in experiment [13] and in experiment [19] was “inactive” each time. In addition, the Potency was 5.95 µM (active) in experiment [4], 13.3 µM (active) in [5] and 7.41 µM (active) in experiment [12]. In addition, the molecule was classed as inactive in [9], in experiment [11] and in [18].
For `C/C1=C/[C@@H](C)[C@H](O)[C@@H](O)/C=C/CC/C=C/C(=O)O[C@@H]1[C@H](C)C(=O)CCCC1CC(=O)NC(=O)C1`, the Potency entry in [1], in experiment [2], in [3], in experiment [5], in [6] and in experiment [7] was “inactive” throughout. The Potency result in experiment [8], in experiment [10], in experiment [17], in [12], in [13] and in experiment [15] was “inactive” in each case. For the same molecule, the Potency entry in experiment [16] and in [19] was “inactive” in each case. In addition, the molecule was classed as inactive in [9], in experiment [11] and in [18].
Consider `CC(C)C[C@@H]1c2c(O)c(C=O)c(O)c(C=O)c2O[C@]2(C)C=C[C@@H](C(C)C)C[C@H]12`, for which the Potency entry in [1], in [20], in experiment [5], in experiment [6], in experiment [7] and in [10] was “inactive” in each case. The Potency result in experiment [12], in experiment [13], in experiment [14], in experiment [15] and in experiment [16] was “inactive” throughout. Moreover, the call in experiment [9], in experiment [11] and in experiment [18] was inactive.
Consider `COc1ccc2[nH]c3c(c2c1)CCN1C[C@H]2C[C@@H](OC(=O)c4cc(OC)c(OC)c(OC)c4)[C@H](OC)[C@@H](OC)[C@H]2C[C@H]31`, for which the Potency entry in [1], in experiment [7], in experiment [14] and in [15] was “inactive” each time. Besides, the Potency is 13.3 µM (active) in experiment [20], 7.47 µM (active) in experiment [17] and 6.09 µM (active) in experiment [16]. In addition, the molecule was classed as inactive in experiment [18].
Take `COc1cc(O)c(C(=O)[C@@H]2[C@H](CC=C(C)C)C(C)=CC[C@H]2c2ccccc2)c(O)c1`: the Potency is 13.3 µM (active) in [20]; 13.3 µM (active) in experiment [2]; 23.6 µM (active) in [3]; 5.95 µM (active) in experiment [4]; 7.49 µM (active) in [5]; 16.6 µM (active) in experiment [10]. The Potency in [17] is 6.66 µM (active); in experiment [12], 4.67 µM (active). Also, the Potency entry in experiment [14], in [15] and in experiment [19] was “inactive” in each case.
For the molecule `C[C@]12CC[C@]3(C1)[C@H](CC2=O)C[C@@H](OC(=O)c1ccccc1)[C@H]1[C@](C)(C(=O)O)CCC[C@@]13C`, the Potency result in experiment [1], in [5], in experiment [6], in [7], in [12] and in [15] was “inactive” each time. For the same molecule, the Potency entry in experiment [16] and in experiment [19] was “inactive” each time. Also, the Potency was 1.49 µM (active) in experiment [4], 0.0133 µM (active) in experiment [17] and 3.71 µM (active) in [14]. The call in experiment [9] and in experiment [11] was inactive.
For the molecule `COc1c(O)cc2c(c1O)C(=O)c1c(coc1C)C2=O`, the Potency entry in experiment [20], in [2], in experiment [3], in experiment [6], in experiment [7] and in experiment [8] was “inactive” throughout. Besides, the Potency entry in experiment [10] and in [13] was “inactive” in each case. Moreover, the molecule was called inactive in [11] and in [18]. Moreover, the Potency was 10.5 µM (active) in experiment [12] and 7.41 µM (active) in experiment [14].
Take `C/C=C/C1C=CC2CC(C)CC(C)C2C1C(=O)CC(=O)NC(CO)C/C=C/CCCCC` (configuration not stated): the Potency in experiment [1] was 10.6 µM (active); in experiment [4], 14.9 µM (active); in experiment [14] it was 16.6 µM (active); in experiment [16] it was 6.09 µM (active). The Potency result in [5], in experiment [7], in [8] and in [17] was “inactive” in each case. Besides, the molecule was classed as inactive in [9], in experiment [11] and in experiment [18].
